# ChEMBL document CHEMBL1201862, “PubChem BioAssay data set” (2004)
# Out of some 400,000 compounds screened, about 2,100 (0.53%) were called active. Not shown: some 14% with an inconclusive outcome. No rule for the calls is given here. The entries come from a sample that favours actives as a whole.
# Target: Ataxin-2 (Homo sapiens) (UniProt Q99700)
# Experiment: qHTS for Inhibitors of ATXN expression.
# Type: functional
# Sequence of Ataxin-2 (Homo sapiens) (Q99700 whole entry): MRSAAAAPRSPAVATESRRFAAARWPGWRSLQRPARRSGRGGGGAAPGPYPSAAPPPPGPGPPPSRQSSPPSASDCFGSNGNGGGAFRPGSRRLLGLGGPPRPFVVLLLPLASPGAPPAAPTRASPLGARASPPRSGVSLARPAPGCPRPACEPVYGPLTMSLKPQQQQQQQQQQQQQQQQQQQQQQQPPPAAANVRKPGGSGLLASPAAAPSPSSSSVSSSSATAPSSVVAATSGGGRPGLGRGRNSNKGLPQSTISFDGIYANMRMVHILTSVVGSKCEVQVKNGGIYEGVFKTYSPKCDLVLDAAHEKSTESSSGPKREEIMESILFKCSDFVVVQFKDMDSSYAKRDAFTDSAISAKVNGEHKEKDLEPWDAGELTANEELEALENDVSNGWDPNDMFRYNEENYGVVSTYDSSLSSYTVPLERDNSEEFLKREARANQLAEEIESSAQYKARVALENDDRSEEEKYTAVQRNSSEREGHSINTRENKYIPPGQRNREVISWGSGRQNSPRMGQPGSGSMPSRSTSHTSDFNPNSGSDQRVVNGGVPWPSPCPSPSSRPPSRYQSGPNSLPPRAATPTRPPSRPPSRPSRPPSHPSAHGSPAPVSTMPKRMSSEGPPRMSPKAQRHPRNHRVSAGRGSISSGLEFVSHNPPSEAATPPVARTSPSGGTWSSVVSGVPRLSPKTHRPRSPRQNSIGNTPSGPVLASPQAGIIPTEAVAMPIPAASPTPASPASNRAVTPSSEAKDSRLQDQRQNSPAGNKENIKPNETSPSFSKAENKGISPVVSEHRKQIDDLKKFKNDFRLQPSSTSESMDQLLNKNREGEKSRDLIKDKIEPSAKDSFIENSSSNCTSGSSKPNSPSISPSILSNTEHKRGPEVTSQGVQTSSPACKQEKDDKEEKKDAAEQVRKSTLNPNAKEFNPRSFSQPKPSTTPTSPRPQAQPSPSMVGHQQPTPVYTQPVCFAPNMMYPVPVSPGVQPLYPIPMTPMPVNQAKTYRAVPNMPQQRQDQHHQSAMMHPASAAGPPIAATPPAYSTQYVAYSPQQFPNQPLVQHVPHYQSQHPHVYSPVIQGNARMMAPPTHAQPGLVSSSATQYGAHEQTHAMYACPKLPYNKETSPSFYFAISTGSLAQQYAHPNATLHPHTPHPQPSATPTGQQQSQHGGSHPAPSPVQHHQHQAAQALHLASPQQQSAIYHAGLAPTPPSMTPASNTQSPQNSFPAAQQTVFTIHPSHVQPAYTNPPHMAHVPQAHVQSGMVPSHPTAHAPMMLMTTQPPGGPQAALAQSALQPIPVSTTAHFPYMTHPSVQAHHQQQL
row,Structure (SMILES),Potency
1,COC(=O)/C=C/c1sc2nc(C)cc(C)c2c1/N=C/N(C)C,inactive
2,COc1ccc(CNCCC(c2ccc(OC(C)C)cc2)C(C)C)cc1OC (stereo not drawn),25.1 µM (active)
3,Cc1ccc(CNC(=O)c2c(Nc3c(C)cccc3C)sc(C(=O)c3ccccc3)c2N)cc1,39.8 µM (active)
4,CN(C)CCCN(C(=O)c1ccc2c(c1)CCCC2)c1nc2ccc(Cl)cc2s1,31.6 µM (active)
5,Nc1cccc2nc3ccccc3cc12,inactive
6,O=C(Cc1nc2ccccc2[nH]1)c1ccc(Cl)cc1,inactive
7,CCN(CC)c1nc(-c2ccccc2)ncc1S(=O)(=O)c1ccc(C)cc1,inactive
8,CCOC(=O)N/N=C/c1cn(CCCOc2ccc(C)cc2)c2ccccc12,inactive
9,CC(=O)c1ccccc1NC(=O)COC(=O)c1cc[n+]([O-])cc1,inactive
10,Cc1ccc(/C=C2\Oc3c(ccc(O)c3CN3CCN(CCO)CC3)C2=O)cc1,inactive
11,CCCCOc1ccccc1C1C(C(=O)OC)=CN(CC)C=C1C(=O)OC,inactive
12,N#CC(C#N)=Cc1cnc(O)c(C#N)c1Nc1ccccc1,inactive
13,COc1cc(C2C=C(c3cccs3)Nc3ncnn32)cc(OC)c1OC (stereo not drawn),inactive
14,CS(=O)(=O)c1cnc2c(-c3ccsc3)cnn2c1N,inactive
15,CCN(CC)CCNC(=O)c1cc(-c2ccc(Br)s2)nc2ccccc12,39.8 µM (active)
16,NC(=O)N/N=C\c1cc(Br)ccc1O,inactive
17,C=CCNC(=O)c1c(N)n(-c2cccc(S(N)(=O)=O)c2)c2nc3ccccc3nc12,inactive
18,CN1C(=O)/C(=N\CCc2ccccc2)c2c3ccccc3c(O)c3cccc1c23,inactive
19,CCOCCCNC(=O)CN1CCN(S(=O)(=O)c2ccc3c(c2)CCC3)CC1,inactive
20,CC(=O)c1ccc(Nc2cc(C)nc3c(C)cc(C)cc23)cc1,29.9 µM (active)
21,Cc1ccc(S(=O)(=O)N2CCCCC2)cc1C(=O)Nc1ccc(S(=O)(=O)Nc2ncccn2)cc1,inactive
22,COc1ccccc1/C=[N+](\[O-])C1SC(=S)N(C)C1(C)C (stereo not drawn),inactive
23,COCc1cc(C)nc(SCC(=O)Nc2nc(C)cs2)c1C#N,inactive
24,CSCCC(NC(=O)COc1ccccc1)C(=O)N(C)Cc1c(F)cccc1Cl (stereo not drawn),inactive
25,CCOC(=O)c1c(C)oc2c1c(/C=N/CCO)c(O)c1ccccc12,inactive
26,C[C@H](CO)N1C[C@H](C)[C@@H](CN(C)C(=O)Nc2ccccc2)Oc2c(NC(=O)Nc3ccc(C(F)(F)F)cc3)cccc2C1=O,39.8 µM (active)
27,COc1ccc(-c2noc(CSc3nnc(Cc4ccccc4)n3-c3cccc(C)c3)n2)cc1,39.8 µM (active)

row,Structure (SMILES),Potency
1,O=Cc1cn(-c2ccccc2)nc1-c1cc2cc(O)ccc2oc1=O,inactive
2,Cc1nnc2ccc(-c3ccc(NC(=O)c4ccco4)cc3)nn12,inactive
3,CC1=NOC(=O)/C1=C\c1ccc(-c2ccc(Cl)cc2Cl)o1,35.5 µM (active)
4,CC(C)Cn1c(N)c(C(=O)NCC2CCCO2)c2nc3ccccc3nc21 (stereo not drawn),inactive
5,COc1c(OC)c2nc(O)cc3c4ccccc4n(c1=O)c23,inactive
6,O=c1cc(-c2ccccc2)oc2ccc(O)cc12,inactive
7,Nc1c(C(=O)c2ccccc2)sc2nsc(SCCN3CCOCC3)c12,inactive
8,Cn1nnnc1SCCCNCc1cc(Br)ccc1OCc1ccccc1F,25.1 µM (active)
9,Cc1ccc(O)c(-c2n[nH]c3c2C(c2ccccc2F)N(Cc2ccco2)C3=O)c1 (stereo not drawn),39.8 µM (active)
10,CCCN(CCC)CC(O)Cn1cc(/C=C/C(=O)c2ccc(OCC)cc2)c2ccccc21 (stereo not drawn),inactive
11,CCOC(=O)c1c(-c2ccccc2)nnn1-c1nc(OCC)nc(N2CCCCC2)n1,39.8 µM (active)
12,Cc1ccc(C(=O)NCc2ccc3c(c2)OCO3)cc1N1CCCC1=O,inactive
13,Cc1cc(C)nc(-n2nc(C)c3c2NC(=O)CC3c2ccccc2OC(C)C)n1 (stereo not drawn),25.1 µM (active)
14,Cc1ccc(C2=CC(c3c(F)cccc3Cl)n3ncnc3N2)cc1C (stereo not drawn),inactive
15,O=C(CCCNC1=NS(=O)(=O)c2ccccc21)Nc1ccc(Cl)cc1,inactive
16,CCOc1ccc(CCN2C(=O)C(=O)N([C@@H](CC(C)C)CN3CCC[C@@H]3CN3C(=O)C(=O)NC[C@@H]3Cc3ccccc3)C[C@@H]2CC(C)C)cc1,39.8 µM (active)
17,Cc1ccc(S(=O)(=O)N2C[C@@H](C)[C@]3(C2)[C@H](O)[C@H](OC(=O)Nc2cccs2)C[C@H]2C(=O)N(c4ccccc4)C(=O)[C@H]23)cc1,35.5 µM (active)
18,Cc1ccc2nc(-c3ccncc3)c(NC3CCCCC3)n2c1,inactive
19,Oc1nc(-c2ccccc2)nc2sc(-c3ccccc3)cc12,inactive
20,CC1CN(Cc2cc(=O)oc3cc(O)c(Cl)cc23)CC(C)O1 (stereo not drawn),inactive
21,CCOC(=O)[C@]12CCC=C1N(Cc1cccc3ccccc13)C(=O)[C@H](CC(=O)NCc1ccc(OC)c(OC)c1)C2,39.8 µM (active)
22,Cn1c(O)nnc1-c1cccc(Br)c1,inactive
23,O=C(CN1C(=O)NC2(CCCC2)C1=O)Oc1ccc2ccc(=O)oc2c1,inactive
24,O=[N+]([O-])c1ccc(C2=CSC3=NCCN23)cc1,inactive
25,Cc1ccc(CSc2nc3ccccc3c(=O)n2C)cc1,inactive
26,S=C(NNC(=S)NC1CC2C=CC1C2)NC1CC2C=CC1C2 (stereo not drawn),inactive
